Most compounds without a hit are left out; they make up all but 3.8% or so of the library.
HepG2 tox – HepG2 cytotoxicity, counter-screen for TGF-b inhibitors; HepG2 CAGA-GFP viability, ATP luminescence, 18 h; Potency, µM (series often up to 46.1 µM), for the others: top-dose activity change, negative = cytotoxicity, actives largely listed as cytotoxic; hit rate 0.76% among 410,000; AID 588856
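CellTiter-Glo luminescence gave cytotoxicity after 18 hours at 37 degrees C. The cells were HepG2 CAGA-GFP in 1% FBS DMEM, stimulated with 500 pg/mL TGF-beta after compound addition. %Activity was normalised to no-cell wells (complete cell-killing) and DMSO (no toxicity), and curves were fitted and classified.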
ATXN2 expr inh – reduces ATXN2 reporter expression in HEK-293 cells | HEK-293 ATXN2-luciferase reporter, luminescence, 24 h | Potency, µM (doses to about 57 µM), inactives show top-dose activity change, negative = inhibition, actives largely listed as inhibitors | hit rate 0.72% among 360,000; note: % is set by controls: 0 for no effect and ±100 for the full control effect; nearly all actives have a fitted effect of over 55% in size
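qHTS (up to 57 uM final) was run with 24 h compound exposure of reporter cells at 37 °C. Each well was multiplexed: SteadyGlo luminescence measured ATXN2-luciferase expression after a fluorogenic Gly-Phe-AFC viability readout (25 uM final).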
TGFb inhibitor – blocks TGF-b signaling; hit rate 1.2% among 410,000; HepG2 CAGA-GFP TGF-b/SMAD3 reporter, GFP fluorescence, 18 h; TGF-beta stimulated, 500 pg/mL final; AID 588855; Potency, µM (titrated, usually from 46.1 µM), inactives show at the top dose activity, negative = inhibition, hits mostly inhibitors; note: % is set by controls: 0 for no effect and ±100 for the full control effect; nearly all actives have a fitted effect of over 65% in size
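TGF-beta reporter screen: HEPG2 CAGA-GFP, 1% FBS, 500 pg/mL TGF-beta final, 18 h; per-cell GFP summed per well; curves fitted and categorized by class.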
S2 tox – reduces viability in counter-screen for ATXN expression inhibitors. S2 cells (HEK-293 line with an ATXN2-luciferase reporter) viability, CellTiter-Fluor protease fluorescence, 24 h. Potency, µM (top dose mostly 56.7 µM), usual class: cytotoxic. hit rate 0.49% among 400,000; note: nearly all actives have a fitted effect of over 40% in size
A549 tox-1 – kills or reduces viability of A549 cells in Nrf2 counter-screen | A549 ARE-Fluc cells, CellTiter-Fluor viability, 18-24 h | Potency, µM (highest dose often 46 µM), inactives show top-dose activity change, negative = cytotoxicity, most hits filed as inhibitors | hit rate 0.16% among 390,000 | AID 504648; note: % is set by controls: 0 for no effect and ±100 for the full control effect
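A549 ARE_Fluc cells in 5% FBS OPTI-MEM were exposed to compounds in concentration-response for 18-24 h at 37 deg C. Viability was read by CellTiter-Fluor fluorescence (Ex 405/Em 525) after 30 min, before the luciferase read.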
Nrf2 inh – blocks Nrf2 signaling; A549 ARE-Fluc reporter, luciferase luminescence, 18-24 h; Potency, µM (top dose mostly 46 µM), inactives show at the top dose activity change, negative = inhibition, actives largely listed as inhibitors; hit rate 2.1% among 360,000; AID 504444; note: % is set by controls: 0 for no effect and ±100 for the full control effect; nearly all actives have a fitted effect of over 60% in size
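In this cell-based qHTS, ARE-driven firefly luciferase in A549 cells reports Nrf2 activity; the luminescent signal after BugLite lysis is the measured value, with a prior CellTiter-Fluor read for cell health.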
FLuc enzyme inh – firefly luciferase inhibition, Nrf2 hit validation. Potency, µM (series often up to 57.5 µM), for the others: at the top dose activity change, negative = inhibition, most hits filed as inhibitors. shares compounds with Nrf2 inh. hit rate 4% among 1,400. purified firefly luciferase, luminescence inhibition; note: % is set by controls: 0 for no effect and ±100 for the full control effect; nearly all actives have a fitted effect of over 65% in size
Target sequence (P08659 whole entry, looked up): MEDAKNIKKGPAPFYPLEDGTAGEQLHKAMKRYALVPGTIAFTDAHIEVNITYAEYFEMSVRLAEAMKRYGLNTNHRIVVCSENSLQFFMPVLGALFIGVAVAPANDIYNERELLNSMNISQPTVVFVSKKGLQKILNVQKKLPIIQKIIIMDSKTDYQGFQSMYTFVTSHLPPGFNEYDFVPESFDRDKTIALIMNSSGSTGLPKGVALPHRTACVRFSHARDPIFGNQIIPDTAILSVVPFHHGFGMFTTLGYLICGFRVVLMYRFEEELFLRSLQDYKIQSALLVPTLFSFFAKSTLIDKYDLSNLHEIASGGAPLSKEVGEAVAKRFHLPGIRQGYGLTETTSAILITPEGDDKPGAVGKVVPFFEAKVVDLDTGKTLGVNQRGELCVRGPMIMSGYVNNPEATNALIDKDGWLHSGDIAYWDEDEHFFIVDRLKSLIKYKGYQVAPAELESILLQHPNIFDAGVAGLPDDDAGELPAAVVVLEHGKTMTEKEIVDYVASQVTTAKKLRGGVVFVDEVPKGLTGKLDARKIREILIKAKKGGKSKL
A549 tox-2 – A549 cytotoxicity, Nrf2 inhibitor counterscreen; shares compounds with Nrf2 inh; A549 ARE-Fluc cells, cytotoxicity counterscreen; Potency, µM (highest dose often 46.1 µM), inactives show at the top dose activity change, negative = cytotoxicity, actives largely listed as inhibitors; hit rate 2% among 1,400;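 note: cells exposed to compounds for 18 to 24 hours; % is set by controls: 0 for no effect and ±100 for the full control effect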
ARE-Fluc inh – reduces Nrf2 ARE reporter signal in A549 cells; shares compounds with Nrf2 inh; A549 ARE-firefly luciferase reporter, luminescence; Potency, µM (doses to about 46.1 µM), for the others: at the top dose activity change, negative = inhibition, most hits filed as inhibitors; hit rate 74% among 1,400; note: % is set by controls: 0 for no effect and ±100 for the full control effect; nearly all actives have a fitted effect of over 65% in size
An asterisk follows results filed as active; i = inactive; ? = inconclusive; . = no result shown. Calls come from the whole dose curve; as a rule, active = well fitted curve in the direction sought with a large enough effect; inconclusive = small, poorly fitted or top-dose-only effect, or another doubt; inactive = no such curve, though single readings can be large; an effect the other way counts as inactive or inconclusive. Potency is the fitted concentration of half-maximal effect.

SMILES	HepG2 tox	ATXN2 expr inh	TGFb inhibitor	S2 tox	A549 tox-1	Nrf2 inh	FLuc enzyme inh	A549 tox-2	ARE-Fluc inh
Cc1ccc(NC(=O)C2CCN(S(=O)(=O)c3ccc4c(c3)NC(=O)C(C)S4)CC2)cc1Cl (centres undefined)	-11%	.	2.2µM*	?	?	1.3µM*	-10%	-27%	9.2µM*
CCCCNc1c(-c2ccc(OC)c(Sc3ccc(OC)cc3)c2)nc2cnccn12	-24%	?	?	.	-5%	?	.	.	.
CCc1ccc(S(=O)(=O)N(C(=O)Oc2ccccc2)c2ccc3oc(C)c(C(=O)OC)c3c2)cc1	-11%	.	-8%	.	-10%	3.7µM*	3%	-7%	6.5µM*
COc1ccc(-c2noc(CSc3nnc(-c4ccncc4)n3-c3ccc(C)cc3)n2)cc1OC	1%	-4%	-1%	i	0%	-4%	.	.	.
CCN(C(=O)CCc1nc(-c2ccc(C)cc2)no1)c1cccc(C(F)(F)F)c1	-11%	0%	?	i	7%	-4%	.	.	.
CC1CCN(S(=O)(=O)c2ccc(NC(=O)CCN3C(=O)C4CC=CCC4C3=O)cc2)CC1 (centres undefined)	-11%	.	-15%	i	5%	?	.	.	.
O=NN(CCc1ccncc1)c1ccc(OCc2ccccc2)cc1	-27%	-23%	-15%	i	-19%	6.5µM*	-28%	-3%	5.8µM*
Cc1ccc(-c2cc[n+](Cc3ccccc3)cc2)cc1	-21%	-7%	-25%	i	-8%	7.3µM*	1%	-2%	9.2µM*
Cc1ccc(C)c(Sc2ccc(NC(=O)CCl)cc2)c1	-119%	?	?	?	0%	7%	.	.	.
CN(C)c1ccc(-c2n(C)c3ccccc3[n+]2C)cc1	-2%	6%	-29%	i	-18%	0.29µM*	-24%	-16%	?
CCN(c1ccccc1)S(=O)(=O)c1cc(C(=O)Nc2ccc(Br)cc2)ccc1F	-20%	?	?	i	?	5.8µM*	-12%	-29%	12µM*
CC(C)CN(CCCNC(=O)c1cc(-c2ccc(Br)s2)nc2ccccc12)CC(C)C	-13%	-1%	14%	i	-5%	18%	.	.	.
CCc1ccc(OC(C)c2nc(-c3ccc(-n4cccc4)cc3)no2)cc1 (centres undefined)	-21%	.	-32%	.	9%	8.2µM*	1%	3%	8.2µM*
S=c1[nH]nc(-c2ccc(Cl)cc2Cl)n1-c1ccc2c(c1)OCCO2	11%	9%	1%	?	-3%	?	.	.	.
Cc1ccc(NC(=O)c2ccc(-n3cncn3)c([N+](=O)[O-])c2)cc1	2%	.	0%	.	-7%	-6%	.	.	.
CCn1cc(/C=C/c2cc[n+](C)cc2)c2ccccc21	-39%	.	127%	i	-21%	1.8µM*	0%	?	1.8µM*
Cc1cc(O)c(C=Nc2ccc(N3CCOCC3)cc2)c(C)c1Cl	0%	3%	18%	i	-1%	-1%	.	.	.

Assay outcomes: PubChem, National Center for Advancing Translational Sciences (NCATS)
